# Data from PubChem BioAssay.
# The source made the active and inactive calls.
# Assays:
# [1] = A549 cell viability effects, profiling panel, calcein-AM fluorescence, 48 h, basal (AID 1162); conditions: higher = more signal
# [2] = adipocyte viability effects, profiling panel, cell-based, 3T3-L1 adipocytes, calcein-AM fluorescence, 48 h, basal (AID 1163); conditions: 3T3-L1 adipocytes viability, higher = more signal
# [3] = HepG2 cell viability effects, profiling panel, calcein-AM fluorescence, 48 h, basal (AID 1164); conditions: higher = more signal
# [4] = MM1S cell viability effects, profiling panel, calcein-AM fluorescence, 48 h, basal (AID 1165); conditions: higher = more signal;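 note: viability of MM1S multiple myeloma cells under basal unstimulated conditions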
# [5] = basal RPMI8226 viability, no added stimulus, profiling panel, cell-based, calcein-AM fluorescence, 48 h, PK04 Diversity Set (AID 1166); conditions: RPMI8226 myeloma viability, higher = more signal;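 note: cells grown under basal conditions without added stimulus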
# [6] = basal HepG2 mitochondrial membrane potential changes, profiling panel, cell-based, JC-1 fluorescence, 24 h, 100 nL compound (AID 1167); conditions: higher = more signal
# [7] = basal 3T3-L1 adipocyte mitochondrial potential changes, profiling panel, cell-based, JC-1 fluorescence, 3T3-L1 adipocytes, 24 h, 100 nL compound (AID 1168); conditions: JC-1 mitochondrial fluorescence, higher = more signal, called active from +8 up or from −8 down
# [8] = basal RPMI8226 mitochondrial membrane potential changes, profiling panel, cell-based, JC-1 fluorescence, 24 h, 100 nL compound (AID 1169); conditions: RPMI8226 myeloma, JC-1 mitochondrial potential fluorescence, higher = more signal
# [9] = basal MM1S mitochondrial membrane potential changes, profiling panel, cell-based, JC-1 fluorescence, 24 h, 100 nL compound (AID 1170); conditions: higher = more signal
# [10] = A549 lung cancer cell viability effects, profiling panel, resazurin fluorescence, 24 h, PK04 Diversity Set (AID 1171); conditions: higher = more signal, called active from +8 up or from −8 down
# Note: test concentration not given here.
SMILES,z-score [1],z-score [2],z-score [3],z-score [4],z-score [5],z-score [6],z-score [7],z-score [8],z-score [9],z-score [10]
Cc1ccc(S(=O)(=O)N[C@@H]2COC(=O)[C@H](C)COC(=O)CC=C[C@H]2C)cc1,0.449,0.518,0.53,0.228,0.274,0.539,-0.0933 (inactive),1.06,0.34,0.317 (inactive)
COc1ccccc1CN1C(=O)c2ccccc2[C@@H](C(=O)NCC(F)(F)F)[C@@H]1c1ccc(CO)cc1,1.4,-0.467,1.67,-0.127,1.04,1.62,0.913 (inactive),0.28,-0.684,0.633 (inactive)
CC(C)N1CC=CC23O[C@@H]4C=CCCOC(=O)C4[C@H]2C(=O)N(CCCCCCO)[C@@H]3C1=O (stereo not given in full),0.647,-0.505,0.677,0.585,0.788,0.614,0.294 (inactive),0.936,-0.768,0.711 (inactive)
C=CCOC(=O)[C@H]1[C@@H]2C(=O)O[C@@H](c3ccccc3)[C@@H](c3ccccc3)N2[C@@H](c2ccc(OCCOC(=O)[C@H]3C[C@H]4C(=O)N[C@@H](Cc5ccccc5)C(=O)N4[C@H]3c3ccc(O)cc3)cc2)[C@]12C(=O)Nc1ccccc12,-0.794,0.689,0.642,0.0505,-0.216,-1.47,0.0241 (inactive),-0.287,-0.718,1.7 (inactive)
COCCOC(=O)N1C(=O)[C@@]2(c3cc(C#Cc4ccc(OC)cc4)ccc31)[C@H](c1ccc(O)cc1)N1[C@H](c3ccccc3)[C@H](c3ccccc3)OC(=O)[C@H]1[C@@H]2C(N)=O,-0.64,0.38,-0.531,-2.08,-3.7,-1.74,0.563 (inactive),-0.896,-0.721,-1.51 (inactive)
C#CCCCON=C1C[C@@H](O)[C@@H](O)[C@@H]2[C@@H]3C(=O)N(CCC(=O)OCC)C(=O)[C@@H]3CC[C@@H]12,-0.284,-0.533,-0.675,0.17,-0.608,-1.18,-1.66 (inactive),0.213,-0.123,-0.0981 (inactive)
COC(=O)[C@]1(CO)N=C(c2ccc(OCCCO)cc2)O[C@@H]1c1ccccc1N=[N+]=[N-],-0.0196,0.909,0.45,0.512,-0.172,-0.177,-0.464 (inactive),0.392,-0.471,-0.276 (inactive)
CC(CCN1CCc2nc(-c3ccccc3)c(-c3ccccc3)cc2C1)=NOC[C@@H](C)[C@H](OCc1ccccc1)C(C)C,0.474,0.503,0.488,-0.637,-1.89,1.76,-0.479 (inactive),0.161,-0.38,-0.611 (inactive)
CS(=O)(=O)CCOC(=O)C1=CC(CCCO)=CC(c2cccs2)N(Cc2cccc(OC(F)(F)F)c2)C=C1C(=O)OCCS(C)(=O)=O (stereo not given),0.0985,0.783,0.464,-3.28,-3.74,0.423,-0.268 (inactive),-0.662,-1,-0.284 (inactive)
C=C(/C(=C/C[C@H](OC(C)=O)c1ccc(OCCO)cc1)c1cnc2ccccc2c1)C(C)C,0.207,1.03,-0.427,-0.753,0.383,1.56,-0.449 (inactive),-0.416,0.0674,1.76 (inactive)
Cc1cc2c(nc1C)CCCN2CC(C)ON=C1[C@H]2CCn3c(=O)n(-c4ccccc4)c(=O)n3[C@H]2[C@H](O)[C@@H]2O[C@H]12 (stereo not given in full),-0.457,0.0888,-0.56,-1.83,-0.0008,-0.788,-1.38 (inactive),0.477,0.327,-0.702 (inactive)
CO[C@H]1COC(=O)CC=C[C@H](C)[C@@H](NS(=O)(=O)c2ccc(C)cc2)COC(=O)CC=C[C@@H]1C,0.368,0.902,0.605,-0.204,0.15,-0.0318,-1.58 (inactive),0.0791,-1.17,-0.0226 (inactive)
COCC1=C2[C@@H](CCc3ccccc3)OB(O)C[C@@H]2n2c(=O)n(-c3ccccc3)c(=O)n2C1,-0.0316,-0.174,0.602,-0.0123,-0.412,-1.83,0.619 (inactive),0.164,0.368,-0.566 (inactive)
C[C@@H]1C=CCC(=O)OC[C@H](C)C(=O)OC[C@H]2O[C@H]1C=C[C@H]2O,0.145,-0.261,-0.139,-1.42,-0.595,0.482,0.36 (inactive),-0.103,-0.314,0.172 (inactive)
COC(=O)C1=C(C)N(Cc2ccccc2)[C@]23O[C@](C(=O)OC)(C(=O)N2[C@@H]1c1ccccc1)[C@H]1CCOC(=O)[C@H]13,0.589,0.109,-0.21,0.0449,-0.808,0.74,0.642 (inactive),-0.139,-0.0135,0.516 (inactive)
[N-]=[N+]=NCc1ccccc1C[C@]1(C(=O)NCc2ccccc2)N=C(c2ccc(OCCCO)cc2)O[C@H]1c1ccccc1N=[N+]=[N-],-0.71,0.0331,-1.03,-2.98,-4.24,0.504,-0.249 (inactive),-1.17,-1.5,-0.883 (inactive)

SMILES,z-score [1],z-score [2],z-score [3],z-score [4],z-score [5],z-score [6],z-score [7],z-score [8],z-score [9],z-score [10]
C[C@@H](c1ccccc1)N1C(=O)[C@H]2[C@H]3[C@H](O)[C@H](O)CC(=NOC[C@@H](O)COCc4ccco4)[C@@H]3CC[C@H]2C1=O,0.0517,-0.837,-0.78,0.0485,-0.873,-0.794,-0.519 (inactive),-0.287,-0.542,-0.428 (inactive)
COc1ccc(OC[C@H]2Cc3c(-c4ccccc4)nc4c(c3CO2)CN(CCOc2ccccc2)CC4)cc1,0.823,1.04,0.562,-2.69,-1.81,3.51,0.367 (inactive),-0.177,0.656,-0.634 (inactive)
CC(=O)OC[C@H]1O[C@H](CCON=C[C@@H](C)[C@H](OCc2ccccc2)C(C)C)C=C[C@@H]1OC(C)=O,-0.606,-0.52,-0.737,-0.09,-0.5,-1.26,-0.801 (inactive),-0.0185,0.0314,0.0793 (inactive)
O=C1c2ccccc2[C@@]2(Cc3ccccc3N(C3CC3)C2=O)[C@H](c2ccc(CO)cc2)N1Cc1ccccc1C(F)(F)F,0.238,0.4,-0.772,0.306,-0.522,1.13,-0.474 (inactive),0.84,-1.56,0.164 (inactive)
COc1ccc(O[C@H]2C=C[C@@H](c3ccccc3)O[C@@H]2COC(=O)N2CCCCC2)cc1,-0.0152,-0.303,0.0678,-0.979,-1.22,1.23,-0.0796 (inactive),-0.358,0.125,1.57 (inactive)
COC(=O)[C@H](C)NC(=O)CCC1CC(OC(=O)NCCc2ccc(F)cc2)CC2(CCCC(COC(=O)NCCc3ccc(Cl)cc3)O2)O1 (stereo not given in full),0.98,-0.154,0.649,-1.14,-0.227,0.341,0.313 (inactive),0.437,-0.324,0.544 (inactive)
COC(=O)CC=C[C@@H](C)[C@@H](C=NO[C@H](C)c1cn([C@@H]2COC[C@H]2O)nn1)OC,0.947,-0.0678,0.185,0.415,-0.507,1.2,-0.39 (inactive),0.146,-0.469,-0.567 (inactive)
CC(=O)OC[C@H]1O[C@H](CCON=C(C)CCN2CCc3nc(-c4ccccc4)c(-c4ccccc4)cc3C2)C=C[C@@H]1OC(C)=O,0.396,0.235,0.2,-2.16,0.091,-0.273,-1.4 (inactive),0.168,-0.594,0.783 (inactive)
C=CC[C@]1(C(=O)NCc2ccccc2)N=C(c2ccc(OCCCO)cc2)O[C@H]1c1ccccc1,-1.38,0.43,-1.98,-2.75,-3.75,-0.022,-0.18 (inactive),-1.31,-0.988,0.953 (inactive)
O=C1[C@H]2[C@H]3[C@H](O)[C@H](O)CC(=NOCc4ccccc4)[C@H]3CC[C@H]2C(=O)N1C[C@@H]1CCCO1,0.0598,-0.247,-0.85,-0.306,0.422,-0.528,-1.13 (inactive),-0.669,-0.153,0.469 (inactive)
CCOC(=O)[C@H](CC(C)C)NC(=O)CCC1CC(OC(=O)NCc2cccc3ccccc23)CC2(CCCC(COC(=O)NCCc3ccccc3OC)O2)O1 (stereo not given in full),-0.571,-0.187,-0.766,0.0779,-0.407,0.602,-0.0276 (inactive),-0.0975,-0.157,0.45 (inactive)
O=C1[C@H]2[C@H]3[C@H](O)[C@H](O)CC(=NO[C@@H]4O[C@H](CO)[C@@H](O)[C@H](O)[C@H]4O)[C@H]3CC[C@H]2C(=O)N1C1CCCCC1,-0.649,0.034,-0.627,0.206,0.115,-0.871,-1.53 (inactive),0.368,-0.11,0.302 (inactive)
C#CCCCON=C1C[C@@H](O)[C@@H](O)[C@@H]2[C@@H]3C(=O)N(Cc4ccccc4)C(=O)[C@@H]3CC[C@H]12,0.416,0.798,-0.969,0.772,0.477,0.843,0.381 (inactive),0.379,-0.901,0.97 (inactive)
O=C1[C@H]2[C@H]3[C@H](O)[C@H](O)CC(=NOC[C@@H](O)COCc4ccco4)[C@H]3CC[C@H]2C(=O)N1C1CCCCC1,-1.03,0.979,0.187,0.29,-1.01,-0.322,-0.236 (inactive),-1.02,-0.611,-0.381 (inactive)
COC(=O)[C@H](C)NC(=O)CCC1CC(OC(=O)NCc2cccc3ccccc23)CC2(CCCC(COC(=O)NCCc3ccc(Cl)cc3)O2)O1 (stereo not given in full),0.346,0.118,0.0326,-0.333,-0.94,0.159,-0.294 (inactive),-0.318,-0.197,0.871 (inactive)
C=C(COC)/C(=C/C[C@H](OC(=O)c1ccncc1)c1ccc(CO)o1)c1cc(C(=O)OC)ccc1OC,-1.2,-0.256,-0.981,-0.43,-0.111,-0.47,-1.01 (inactive),0.126,0.00652,0.451 (inactive)
